Laboratory results published in PubChem BioAssay (NCATS).
Where “and” joins values, the source holds several entries; their conditions need not be identical. Equal values may be shown once. Records with an inconclusive call do not appear. Calls of active or inactive are those of the source. Calls come from the whole dose curve; as a rule, active = well fitted cell-killing curve with a large enough effect; inconclusive = small, poorly fitted or top-dose-only effect, or effect the other way; inactive = no such curve, though single readings can be large or run the other way. Where a SMILES comes first, the peptide text is derived from it. [ ]: non-standard residue; d: D form. pGlu = O=C1CC[C@@H](C(=O)O)N1

test: Viability qHTS for spleen associated tyrosine kinase inhibitor (SYKi) naive MV4-11 cells (AID 1963823); details: MV4-11 AML viability, CellTiter-Glo luminescence, 72 h; series mostly up to 45 µM; viability (% of control): at the top concentration; note: nearly all actives have a fitted effect of over 40% in size
Outline: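 Viability of MV4-11 AML cells lacking prior SYK inhibitor exposure is scored by CellTiter-Glo luminescence following 72 hr compound incubation at 37 C, 5% CO2, seeded at 500 cells per well.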
Potency is the fitted concentration of half-maximal effect.

| Structure (SMILES) | viability (% of control) | Potency |
| --- | --- | --- |
| COc1cc(Cc2cnc(N)nc2N)cc(OC)c1OC | 79% (inactive) |  |
| C[C@@H](O)[C@@H]1NC(=O)[C@H](CCCCN)NC(=O)[C@@H](Cc2c[nH]c3ccccc23)NC(=O)[C@H](Cc2ccccc2)NC(=O)[C@@H](NC(=O)[C@H](N)Cc2ccccc2)CSSC[C@@H](C(=O)N[C@H](CO)[C@@H](C)O)NC1=O | 84.6% [at 17.3 µM] (inactive) |  |
| Cc1ccc(NC(=O)Nc2nnc(Sc3ncnc4cc(OCCCN5CCOCC5)ccc34)s2)cc1 |  | 0.0148 µM (active) |
| C[C@]1(Cn2ccnn2)[C@H](C(=O)O)N2C(=O)C[C@H]2S1(=O)=O | 75.7% (inactive) |  |
| CC[C@@]1(O)C(=O)OCc2c1cc1n(c2=O)Cc2c-1nc1ccccc1c2CCNC(C)C |  | 0.0059 µM (active) |
| CCCNC(=O)[C@H]1O[C@@H]1C(=O)N[C@H](C(=O)N1CCC[C@H]1C(=O)OC)C(C)CC (stereo not given in full) |  | 1.66 µM (active) |
| COc1cc(C(=O)OC(COCCC(C)C)CN2CCOCC2)cc(OC)c1OC (stereo not given) | 77.7% (inactive) |  |
| Nc1nc(F)nc2c1ncn2C1OC(COP(=O)(O)O)C(O)C1O (stereo not given) |  | 10.5 µM (active) |
| Cc1ccc(-n2nc(C(C)(C)C)cc2NC(=O)NCc2cc(F)ccc2Oc2ccc3c(cnn3CCO)c2)cc1 |  | 9.34 µM (active) |
| CC(=O)c1cc2c(o1)C(=O)c1ccccc1C2=O |  | 1.18 µM (active) |
| COC(=O)C1=C(C)NC(c2ncc(F)cc2F)=N[C@H]1c1ccc(F)cc1Cl |  | 20.9 µM (active) |
| Cc1nc(-c2cccnc2)sc1C(=O)Nc1ccccc1-c1cn2c(CN3CCOCC3)csc2n1 | 74.3% (inactive) |  |
| CC(=O)Nc1ccc(C(=O)O)cc1 | 92.4% (inactive) |  |
| Cc1cccc(C)c1NC(=O)CN1CCN(CCCC(c2ccc(F)cc2)c2ccc(F)cc2)CC1 |  | 10.6 µM (active) |
| OCCN1CCN(CCCN2c3ccccc3Sc3ccc(Cl)cc32)CC1 |  | 11.9 µM (active) |
| COc1cc2ncnc(Nc3ccc(O)c(Br)c3)c2cc1OC |  | 1.16 µM (active) and 662 nM (active) |
| CCCCCCCC/C=C\CCCCCCCC(=O)NCc1ccc(O)c(OC)c1 | 76.5% (inactive) |  |
| C=CC(=O)Nc1cccc(Nc2nc(Nc3ccc(OCCOC)cc3)ncc2F)c1 |  | 0.468 µM (active) |
| CN(C)CCCOC1(Cc2ccccc2)CCCCCC1 | 80% (inactive) |  |
| Cc1cc(I)ccc1Nc1c(C(=O)NOCC2CC2)cc(F)c(F)c1F |  | 2.31 µM (active) |

| Structure (SMILES) | viability (% of control) | Potency |
| --- | --- | --- |
| O=c1sn(-c2cccc3ccccc23)c(=O)n1Cc1ccccc1 |  | 14.6 µM (active) |
| Cc1cc(CS(=O)(=O)c2ccccc2)cc(OCc2ccc(CN3CCC[C@@H]3CO)cc2)c1 |  | 16.6 µM (active) |
| COc1cc(OC)c(/C=C/S(=O)(=O)Cc2ccc(OC)c(OP(=O)(O)O)c2)c(OC)c1 |  | 0.0118 µM (active) |
| C=C1CCC2[C@](C)(CO)C(O)CC[C@]2(C)C1C/C=C1/C(=O)OCC1O (stereo not given in full) |  | 3.32 µM (active) |
| Cc1ccc(C(=O)C(=O)O)cc1C | 60.2% (inactive) |  |
| NC(=O)c1cccc2c(NC(CN3CCC3)c3ccc(Cl)c(C(F)(F)F)c3)ncnc12 (stereo not given) |  | 1.48 µM (active) |
| CCCCN(CCCC)CCCOC(=O)c1ccc(N)cc1 | 56.2% (inactive) |  |
| C[C@@H]1CN(CC(=O)Nc2ccc3c(c2)Cc2cccc(-c4cc(=O)cc(N5CCOCC5)o4)c2S3)C[C@H](C)O1 |  | 8.33 µM (active) |
| Nc1nc(F)nc2c1ncn2[C@@H]1O[C@H](COP(=O)(O)O)[C@@H](O)[C@@H]1O |  | 8.33 µM (active) |
| NNc1nnc(NN)c2ccccc12 | 72.7% (inactive) |  |
| CCC1(c2cnc[nH]2)Cc2ccccc2C1 | 71.9% (inactive) |  |
| Cn1c(=O)c2c(ncn2CCO)n(C)c1=O | 74.4% (inactive) |  |
| O=C(Nc1ccc(OC(F)(F)Cl)cc1)c1cnc(N2CC[C@@H](O)C2)c(-c2ccn[nH]2)c1 |  | 5.9 µM (active) |
| C[C@@H]1O[C@@H](OC[C@H]2O[C@@H](Oc3c(-c4ccc(O)c(O)c4)oc4cc(O)cc(O)c4c3=O)[C@H](O)[C@@H](O)[C@@H]2O)[C@H](O)[C@H](O)[C@H]1O | 71.2% (inactive) |  |
| CCNC(=O)[C@@H]1CCCN1C(=O)[C@H](CCCN=C(N)N)NC(=O)[C@H](CC(C)C)NC(=O)CNC(=O)[C@H](Cc1ccc(O)cc1)NC(=O)[C@H](CO)NC(=O)[C@H](Cc1c[nH]c2ccccc12)NC(=O)[C@H](Cc1cnc[nH]1)NC(=O)[C@@H]1CCC(=O)N1 ([pGlu]HWSYGLRP-NHEt) |  | 13.3 µM (active) |
| Cc1[nH]nc(C(F)(F)F)c1Cc1sc2c(c1C(=O)N1C[C@](C)(O)CO1)c(=O)n(C)c(=O)n2C(C)C | 61.3% (inactive) |  |
| CCCc1ncc(C(=O)O)s1 | 80.5% (inactive) |  |
| O=C(c1ccc(/C=C/c2n[nH]c3ccccc23)cc1)N1CCNCC1 |  | 0.058 µM (active) |
| C#C[C@]1(O)CC[C@H]2[C@@H]3CCC4=Cc5oncc5C[C@]4(C)[C@H]3CC[C@@]21C |  | 15 µM (active) |
| COc1ccc(Cl)c(Nc2ncnc3cc(OCC4CCN(C)CC4)c(OC)cc23)c1 |  | 5.25 µM (active) |

test: Viability qHTS for spleen associated tyrosine kinase inhibitor (SYKi) drug resistant MV4-11 cells (AID 1963824); details: SYKi-resistant MV4-11 viability, CellTiter-Glo, 72 h; series mostly up to 45 µM; viability, % of control: at the top concentration; note: nearly all actives have a fitted effect of over 35% in size
Outline: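 SYK-inhibitor-resistant MV4-11 AML cells were seeded at 500 per well onto compound and cultured 72 hours (37 °C, 5% CO2). CellTiter-Glo was then added, and after 10 min at room temperature, luminescence gave viability.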

| Structure (SMILES) | viability, % of control | Potency |
| --- | --- | --- |
| COc1cc(Cc2cnc(N)nc2N)cc(OC)c1OC | 101% (inactive) |  |
| C[C@@H](O)[C@@H]1NC(=O)[C@H](CCCCN)NC(=O)[C@@H](Cc2c[nH]c3ccccc23)NC(=O)[C@H](Cc2ccccc2)NC(=O)[C@@H](NC(=O)[C@H](N)Cc2ccccc2)CSSC[C@@H](C(=O)N[C@H](CO)[C@@H](C)O)NC1=O | 94.4% [at 17.3 µM] (inactive) |  |
| Cc1ccc(NC(=O)Nc2nnc(Sc3ncnc4cc(OCCCN5CCOCC5)ccc34)s2)cc1 |  | 0.0166 µM (active) |
| C[C@]1(Cn2ccnn2)[C@H](C(=O)O)N2C(=O)C[C@H]2S1(=O)=O | 95.2% (inactive) |  |
| CC[C@@]1(O)C(=O)OCc2c1cc1n(c2=O)Cc2c-1nc1ccccc1c2CCNC(C)C |  | 0.0059 µM (active) |
| CCCNC(=O)[C@H]1O[C@@H]1C(=O)N[C@H](C(=O)N1CCC[C@H]1C(=O)OC)C(C)CC (stereo not given in full) |  | 0.934 µM (active) |
| COc1cc(C(=O)OC(COCCC(C)C)CN2CCOCC2)cc(OC)c1OC (stereo not given) | 79.9% (inactive) |  |
| Nc1nc(F)nc2c1ncn2C1OC(COP(=O)(O)O)C(O)C1O (stereo not given) |  | 14.8 µM (active) |
| Cc1ccc(-n2nc(C(C)(C)C)cc2NC(=O)NCc2cc(F)ccc2Oc2ccc3c(cnn3CCO)c2)cc1 |  | 10.3 µM (active) |
| CC(=O)c1cc2c(o1)C(=O)c1ccccc1C2=O |  | 1.32 µM (active) |
| COC(=O)C1=C(C)NC(c2ncc(F)cc2F)=N[C@H]1c1ccc(F)cc1Cl |  | 9.34 µM (active) |
| Cc1nc(-c2cccnc2)sc1C(=O)Nc1ccccc1-c1cn2c(CN3CCOCC3)csc2n1 | 84.6% (inactive) |  |
| CC(=O)Nc1ccc(C(=O)O)cc1 | 90.8% (inactive) |  |
| Cc1cccc(C)c1NC(=O)CN1CCN(CCCC(c2ccc(F)cc2)c2ccc(F)cc2)CC1 |  | 8.41 µM (active) |
| OCCN1CCN(CCCN2c3ccccc3Sc3ccc(Cl)cc32)CC1 |  | 8.41 µM (active) |
| COc1cc2ncnc(Nc3ccc(O)c(Br)c3)c2cc1OC |  | 1.64 µM (active) and 1.66 µM (active) |
| CCCCCCCC/C=C\CCCCCCCC(=O)NCc1ccc(O)c(OC)c1 |  | 0.668 µM (active) |
| C=CC(=O)Nc1cccc(Nc2nc(Nc3ccc(OCCOC)cc3)ncc2F)c1 |  | 0.651 µM (active) |
| CN(C)CCCOC1(Cc2ccccc2)CCCCCC1 | 79.5% (inactive) |  |
| Cc1cc(I)ccc1Nc1c(C(=O)NOCC2CC2)cc(F)c(F)c1F |  | 2.59 µM (active) |

| Structure (SMILES) | viability, % of control | Potency |
| --- | --- | --- |
| O=c1sn(-c2cccc3ccccc23)c(=O)n1Cc1ccccc1 |  | 11.6 µM (active) and 8.33 µM (active) |
| Cc1cc(CS(=O)(=O)c2ccccc2)cc(OCc2ccc(CN3CCC[C@@H]3CO)cc2)c1 |  | 16.6 µM (active) |
| COc1cc(OC)c(/C=C/S(=O)(=O)Cc2ccc(OC)c(OP(=O)(O)O)c2)c(OC)c1 |  | 0.0148 µM (active) |
| C=C1CCC2[C@](C)(CO)C(O)CC[C@]2(C)C1C/C=C1/C(=O)OCC1O (stereo not given in full) |  | 2.63 µM (active) |
| Cc1ccc(C(=O)C(=O)O)cc1C | 84.5% (inactive) |  |
| NC(=O)c1cccc2c(NC(CN3CCC3)c3ccc(Cl)c(C(F)(F)F)c3)ncnc12 (stereo not given) |  | 2.35 µM (active) |
| CCCCN(CCCC)CCCOC(=O)c1ccc(N)cc1 | 69% (inactive) |  |
| C[C@@H]1CN(CC(=O)Nc2ccc3c(c2)Cc2cccc(-c4cc(=O)cc(N5CCOCC5)o4)c2S3)C[C@H](C)O1 |  | 4.68 µM (active) |
| Nc1nc(F)nc2c1ncn2[C@@H]1O[C@H](COP(=O)(O)O)[C@@H](O)[C@@H]1O |  | 14.8 µM (active) |
| NNc1nnc(NN)c2ccccc12 | 72.3% (inactive) |  |
| CCC1(c2cnc[nH]2)Cc2ccccc2C1 | 87.3% (inactive) |  |
| Cn1c(=O)c2c(ncn2CCO)n(C)c1=O | 81.2% (inactive) |  |
| O=C(Nc1ccc(OC(F)(F)Cl)cc1)c1cnc(N2CC[C@@H](O)C2)c(-c2ccn[nH]2)c1 |  | 6.61 µM (active) |
| C[C@@H]1O[C@@H](OC[C@H]2O[C@@H](Oc3c(-c4ccc(O)c(O)c4)oc4cc(O)cc(O)c4c3=O)[C@H](O)[C@@H](O)[C@@H]2O)[C@H](O)[C@H](O)[C@H]1O | 80.6% (inactive) |  |
| CCNC(=O)[C@@H]1CCCN1C(=O)[C@H](CCCN=C(N)N)NC(=O)[C@H](CC(C)C)NC(=O)CNC(=O)[C@H](Cc1ccc(O)cc1)NC(=O)[C@H](CO)NC(=O)[C@H](Cc1c[nH]c2ccccc12)NC(=O)[C@H](Cc1cnc[nH]1)NC(=O)[C@@H]1CCC(=O)N1 ([pGlu]HWSYGLRP-NHEt) | 80.4% (inactive) |  |
| Cc1[nH]nc(C(F)(F)F)c1Cc1sc2c(c1C(=O)N1C[C@](C)(O)CO1)c(=O)n(C)c(=O)n2C(C)C |  | inactive |
| CCCc1ncc(C(=O)O)s1 | 89.7% (inactive) |  |
| O=C(c1ccc(/C=C/c2n[nH]c3ccccc23)cc1)N1CCNCC1 |  | 0.206 µM (active) |
| C#C[C@]1(O)CC[C@H]2[C@@H]3CCC4=Cc5oncc5C[C@]4(C)[C@H]3CC[C@@]21C |  | 8.41 µM (active) |
| COc1ccc(Cl)c(Nc2ncnc3cc(OCC4CCN(C)CC4)c(OC)cc23)c1 |  | 5.17 µM (active) |
